Source: PubChem BioAssay (Tox21)
Values without a mark were called inactive. Results filed as inconclusive are left out. Entries that show only a call come without a potency. Active and inactive are the calls of the source. Unless noted, the call rests on the fitted dose curve; in most records, active means well fitted curve in the direction sought with a large enough effect in the repeat runs; inconclusive means weak or mixed curves; inactive means no such curve, though single readings can be large; an effect the other way counts as inactive or inconclusive.

Tests used:
[1] = target: Luciferin 4-monooxygenase (Photinus pyralis) (UniProt P08659); test: qHTS assay to identify small molecule inhibitors of firefly luciferase (AID 1224835); further: nearly all actives have a fitted effect of over 25% in size
Summary of the method: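 Biochemical qHTS: compounds run as interplate titrations against purified firefly enzyme, with D-luciferin and ATP each at its KM concentration. Light output recorded by CCD imaging.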

[2] = qHTS assay to identify small molecule agonists of the constitutive androstane receptor (CAR) signaling pathway - cell viability counter screen (AID 1224836); further: nearly all actives have a fitted effect of over 45% in size
Summary of the method: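 Using CellTiter-Fluor, viability of HepG2 cells harbouring hCAR and CYP2B6-2.2kb was measured following 23 h incubation with a 15-concentration compound series plus PK11195 (0.75 uM final).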

[3] = qHTS assay to identify small molecule antagonists of the constitutive androstane receptor (CAR) signaling pathway - cell viability counter screen (AID 1224837); further: nearly all actives have a fitted effect of over 45% in size
Summary of the method: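 In quantitative HTS format, compounds at 15 concentrations were applied to HepG2 cells double-transfected with hCAR and CYP2B6-2.2kb under 50 nM CITCO stimulation; live-cell protease activity was read after 23 hr via CellTiter-Fluor.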

[4] = target: Nuclear receptor subfamily 1 group I member 3 (Homo sapiens) (UniProt Q14994); test: qHTS assay to identify small molecule antagonists of the constitutive androstane receptor (CAR) signaling pathway (AID 1224838); further: nearly all actives have a fitted effect of over 40% in size
Summary of the method: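 CITCO-stimulated (50 nM final) HepG2 cells stably transfected with hCAR and CYP2B6-2.2kb luciferase were exposed to compounds at 15 concentrations for 24 h at 37 C/5% CO2. A luciferase reagent was added and luminescence recorded after 30 min.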

[5] = target: Nuclear receptor subfamily 1 group I member 3 (Homo sapiens) (UniProt Q14994); test: qHTS assay to identify small molecule agonists of the constitutive androstane receptor (CAR) signaling pathway (AID 1224839); further: nearly all actives have a fitted effect of over 15% in size; further: potency means the concentration at half of the fitted maximal effect;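 on activation: HepG2 cells stably carrying human CAR and a CYP2B6 luciferase reporter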
Summary of the method: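 Double-stable HepG2 cells (hCAR, CYP2B6-2.2kb) seeded 4 h before compound addition. Exposure 24 h with 0.75 uM PK11195 final. Luciferase detected by ONE-Glo.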

[6] = qHTS assay to identify small molecule antagonists of the estrogen related receptor signaling pathway with the pleiotropic PPARgamma coactivator (PGC) from Tox21 10K library - cell viability counter screen (AID 1224840; active means well fitted cell-killing curve with a large enough effect in the repeat runs, not every such curve was filed as active; further: nearly all actives have a fitted effect of over 40% in size)
Summary of the method: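 Viability counter screen, PGC/ERR cells: 17.5 h compound exposure at 37 C, CellTiter-Fluor fluorescence endpoint.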

[7] = target: Thyrotropin receptor (Homo sapiens) (UniProt P16473); test: qHTS assay to identify small molecule agonists of the thyroid stimulating hormone receptor (TSHR) signaling pathway (AID 1224843; calls by dose curve; further: nearly all actives have a fitted effect of over 45% in size)
Summary of the method: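 Agonist-mode screen: TSHR HEK293 cells received test chemicals for half an hour at room temperature, then HTRF cAMP detection reagents for one hour prior to fluorescence measurement. Each chemical ran as a 15-concentration series, triplicated.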

[8] = qHTS assay to identify small molecule agonists of the hypoxia (HIF-1) signaling pathway - cell viability counter screen (AID 1224844; calls by dose curve; further: nearly all actives have a fitted effect of over 50% in size)
Summary of the method: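 Same wells as the HIF-1 reporter screen; ME-180 cells carrying HRE-bla, 17 hr treatment at 37C; CellTiter-Glo luminescence read after 30 min at room temperature.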

[9] = qHTS assay to identify small molecule agonists of H2AX (AID 1224845; active means well fitted activation curve with a large enough effect in the signal ratio in the repeat runs, not every such curve was filed as active; the % refers to the signal ratio)
Summary of the method: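 Wild-type CHO-K1 cells, plated overnight, exposed 3hr at 37C to 15 concentrations (0.76% DMSO final). Lysed, then HTRF anti-pH2AX (S139) cryptate and anti-H2AX-d2 antibodies, 24 hr room temperature; 665/620 nm emission read.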

[10] = qHTS assay to identify small molecule agonists of the hypoxia (HIF-1) signaling pathway (AID 1224846; active means well fitted activation curve with a large enough effect in the signal ratio in the repeat runs, not every such curve was filed as active; the % refers to the signal ratio)
Summary of the method: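 In ME-180 cells bearing an HRE-bla construct, 17 h treatment with DMSO-dissolved compounds at 37C was followed by CCF4-AM loading to quantify reporter induction.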

[11] = qHTS assay to identify small molecule agonists of H2AX - cell viability counter screen (AID 1224847; calls by dose curve; further: top concentration of the series differs between compounds; nearly all actives have a fitted effect of over 30% in size)
Summary of the method: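 Quantitative HTS viability measurement: CHO-K1 wild-type cells in serum (10% FBS) medium, short 3 hr drug exposure at 37C with 0.76% DMSO, CellTiter-Glo luminescent detection.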

[12] = qHTS RealTime-Glo MT Cell Viability Assay in HepG2 cells - 24 hour (AID 1224867); further: nearly all actives have a fitted effect of over 50% in size
Summary of the method: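 Viability was tracked continuously by NanoLuc luminescence from prosubstrate reduced by living HepG2 cells, at successive time points over 40 h of compound exposure. Cells with reagent were preincubated 5 h at 37 °C before compound addition.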

[13] = qHTS RealTime-Glo MT Cell Viability Assay in HEK293 cells - 32 hour (AID 1224868); further: nearly all actives have a fitted effect of over 50% in size; further: potency means the concentration at half of the fitted maximal effect
Summary of the method: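 Viability tracked continuously by luminescence as live cells reduce a prosubstrate for NanoLuc; HEK293 cells preincubated 5 h, compound-treated at 37 C, and read at 0, 8, 16, 24, 32 and 40 h.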

[14] = A CellTox Green Cytotoxicity Assay to monitor cytotoxicity in HEK293 cells - 0 hour (AID 1224869); further: nearly all actives have a fitted effect of over 50% in size
Summary of the method: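 Homogeneous no-lysis format: HEK293 cell suspension mixed with CellTox Green reagent, seeded, incubated 5 h at 37 C/5% CO2, then dosed by pintool with compound in DMSO.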

[15] = qHTS RealTime-Glo MT Cell Viability Assay in HepG2 cells - 40 hour (AID 1224870); further: nearly all actives have a fitted effect of over 50% in size
Summary of the method: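 HepG2 cells (600/well) mixed with RealTime-Glo MT reagent, settled 5 h at 37 C/5% CO2 before compound addition. Nonlytic NanoLuc luminescence from viable-cell prosubstrate reduction read repeatedly during 40 h treatment at 37 C.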

[16] = qHTS assay to identify small molecule agonists of the estrogen related receptor signaling pathway with the pleiotropic PPARgamma coactivator (PGC) from Tox21 10K library (AID 1224842); further: nearly all actives have a fitted effect of over 15% in size
Summary of the method: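 PGC/ERR reporter cell line, 2,000 cells per well, incubated 6 h at 37 C before 23 nL compound in DMSO was added. After 18 h at 37 C, One-Glo luminescence read following 30 min at room temperature.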

[17] = qHTS assay to identify small molecule antagonists of the estrogen related receptor (ERR) signaling pathway from Tox21 library (AID 1224848); further: nearly all actives have a fitted effect of over 50% in size; further: potency means the concentration at half of the fitted maximal effect
Summary of the method: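 Quantitative high-throughput format: ERR reporter cells (2,000/well) pre-incubated 6 h, treated 18 h at 37 C with compounds in DMSO alongside positive and negative controls, then read by ONE-Glo luminescence.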

[18] = qHTS assay to identify small molecule agonists of the estrogen related receptor (ERR) signaling pathway from Tox21 library (AID 1224849; calls by dose curve; further: nearly all actives have a fitted effect of over 15% in size); conditions: ERR reporter cell line, ONE-Glo luciferase, 18 h; at 92.4 µM (top of the series) unless noted
Summary of the method: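 Reporter cells (ERR, NTP source) treated with Tox21 10K compounds 18 h, 37 C. Readout: ONE-Glo luminescence, 30 min RT.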

[19] = qHTS assay to identify small molecule antagonists of the estrogen related receptor (ERR) signaling pathway from Tox21 library - cell viability counter screen (AID 1224834); further: nearly all actives have a fitted effect of over 30% in size
Summary of the method: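 In this quantitative HTS format, ERR cells receive compounds in DMSO and are incubated for 17.5 h at 37 C. Live-cell protease activity is then detected with CellTiter-Fluor.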

Chain of Luciferin 4-monooxygenase (Photinus pyralis) (P08659 whole entry, looked up): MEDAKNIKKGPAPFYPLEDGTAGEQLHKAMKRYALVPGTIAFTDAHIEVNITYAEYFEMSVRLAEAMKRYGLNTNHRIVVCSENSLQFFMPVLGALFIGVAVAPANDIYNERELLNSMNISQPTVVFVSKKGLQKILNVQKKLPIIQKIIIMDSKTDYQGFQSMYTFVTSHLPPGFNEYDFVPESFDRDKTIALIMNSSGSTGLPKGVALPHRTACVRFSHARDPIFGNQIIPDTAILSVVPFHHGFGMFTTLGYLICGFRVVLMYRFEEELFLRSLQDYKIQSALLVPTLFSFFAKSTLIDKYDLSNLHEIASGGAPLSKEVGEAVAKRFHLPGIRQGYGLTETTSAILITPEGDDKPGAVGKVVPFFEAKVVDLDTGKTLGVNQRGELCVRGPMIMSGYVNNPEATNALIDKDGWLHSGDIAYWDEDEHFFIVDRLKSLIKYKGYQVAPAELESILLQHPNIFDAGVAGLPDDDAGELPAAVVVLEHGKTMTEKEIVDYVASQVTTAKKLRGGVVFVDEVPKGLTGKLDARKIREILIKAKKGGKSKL
Chain of Thyrotropin receptor (Homo sapiens) (P16473 whole entry, looked up): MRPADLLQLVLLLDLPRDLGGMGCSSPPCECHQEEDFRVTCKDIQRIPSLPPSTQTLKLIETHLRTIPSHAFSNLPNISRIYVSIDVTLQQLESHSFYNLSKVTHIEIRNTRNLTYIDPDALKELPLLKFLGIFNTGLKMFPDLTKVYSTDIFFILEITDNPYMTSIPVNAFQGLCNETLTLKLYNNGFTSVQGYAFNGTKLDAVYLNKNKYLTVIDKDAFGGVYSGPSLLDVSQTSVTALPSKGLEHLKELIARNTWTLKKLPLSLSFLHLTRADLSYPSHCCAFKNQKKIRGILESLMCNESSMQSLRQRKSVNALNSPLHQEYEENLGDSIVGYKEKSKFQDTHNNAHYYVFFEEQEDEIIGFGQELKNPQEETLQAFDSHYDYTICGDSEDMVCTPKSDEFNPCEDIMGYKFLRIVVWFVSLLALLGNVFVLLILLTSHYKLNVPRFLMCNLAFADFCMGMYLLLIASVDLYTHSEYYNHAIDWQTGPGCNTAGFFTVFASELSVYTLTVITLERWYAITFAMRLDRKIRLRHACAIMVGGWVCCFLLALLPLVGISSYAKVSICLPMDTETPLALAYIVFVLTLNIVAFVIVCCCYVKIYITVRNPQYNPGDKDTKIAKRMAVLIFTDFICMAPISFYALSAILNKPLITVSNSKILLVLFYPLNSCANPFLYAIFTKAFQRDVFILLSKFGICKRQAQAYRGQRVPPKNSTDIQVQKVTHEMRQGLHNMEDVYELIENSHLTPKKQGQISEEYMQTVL
Chain of Nuclear receptor subfamily 1 group I member 3 (Homo sapiens) (Q14994 whole entry, looked up): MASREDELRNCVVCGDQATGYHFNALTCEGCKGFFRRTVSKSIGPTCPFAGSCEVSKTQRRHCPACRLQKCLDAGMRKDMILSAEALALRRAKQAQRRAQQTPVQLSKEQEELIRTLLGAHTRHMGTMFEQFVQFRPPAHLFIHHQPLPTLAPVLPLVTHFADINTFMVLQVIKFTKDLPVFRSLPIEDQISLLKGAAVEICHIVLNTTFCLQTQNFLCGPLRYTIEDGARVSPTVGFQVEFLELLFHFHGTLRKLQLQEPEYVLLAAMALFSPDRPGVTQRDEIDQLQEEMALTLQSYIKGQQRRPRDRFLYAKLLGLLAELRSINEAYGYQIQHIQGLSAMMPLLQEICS

Row | Structure (SMILES) | Potency [1] | Potency [2] | Potency [3] | Potency [4] | Potency [5] | Potency [6] | Potency [7] | Potency [8] | Potency [9] | outcome [10] | Potency [11] | Potency [12] | Potency [13] | Potency [14] | Potency [15] | Potency [16] | Potency [17] | activity change, positive = activation [18] | Potency [19]
1 | CC(CCc1ccc2c(c1)OCO2)NN (stereo unspecified) | inactive | inactive | inactive | inactive | inactive | inactive | inactive | inactive | inactive | inactive | inactive | inactive | inactive | inactive | inactive |  |  |  | 
2 | Cc1occc1C(=O)Nc1ccc(C(=O)N2CCC(F)(F)/C(=C\C(=O)N3CCC(N4CCCCC4)CC3)c3ccccc32)cc1 | inactive | inactive | inactive | inactive | inactive |  | inactive | inactive | inactive | inactive | inactive | inactive | 10.8 µM (active) |  | inactive | inactive | inactive | -12.3% [at 42.5 µM] | 
3 | OC/C(Br)=C(\Br)CO | inactive | inactive | inactive | inactive | inactive | inactive | inactive | inactive | inactive | inactive | inactive | inactive | inactive | inactive | inactive | inactive | inactive | 1.63% | 
4 | O=C(O)c1cccc(O)c1 | inactive | inactive | inactive | inactive | inactive | inactive | inactive | inactive | inactive | inactive | inactive | inactive | inactive | inactive | inactive |  |  |  | 
5 | N#C/C(=C1/SC[C@@H](c2ccc(Cl)cc2Cl)S1)n1ccnc1 | inactive | inactive | inactive | inactive |  | inactive | inactive | inactive |  | inactive | inactive | inactive | inactive | inactive | inactive | inactive | 23.7 µM (active) | -40.9% [at 42.5 µM] | 
6 | Nc1ccc(C(=O)OCCCOC(=O)c2ccc(N)cc2)cc1 | inactive | inactive | inactive | inactive | 30.6 µM (active) |  |  | inactive | inactive | inactive |  | inactive | 43.6 µM (active) | inactive | inactive |  |  |  | 
7 | C=C(C)C(=O)OCCOC(=O)CC(C)=O |  |  | inactive |  |  | inactive | inactive | inactive | inactive | inactive | inactive | inactive | inactive | inactive | inactive |  |  |  | inactive
8 | Brc1cc(-c2ccc(Br)c(Br)c2Br)cc(Br)c1Br | inactive | inactive | inactive | inactive | 24 µM (active) | inactive |  | inactive |  | inactive | inactive | inactive | inactive |  | inactive |  |  |  | 
